Screens: PubChem BioAssay, National Center for Advancing Translational Sciences (NCATS)
Sampled rows, rich in hits. Any-hit rate of the full collection: about 10%.
GLS inhibitor – blocks human kidney-isoform glutaminase activity | AID 624170 | hit rate 0.21% among 410,000 | GLS enzymatic activity, qHTS titration | Potency, µM (series often up to 45.5 µM), inactives show top-dose activity change, negative = inhibition, most hits filed as inhibitors; note: % is set by controls: 0 for no effect and ±100 for the full control effect
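Compounds were pin-transferred onto hKGA, after which L-glutamine (1 mM solution) and a detection mix of glutamate oxidase, HRP and Amplex Red were added. Initial and 30 min RT fluorescence reads were collected.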
G9a inh – blocks human histone lysine methyltransferase G9a. Q96KQ7. G9a H3K9 monomethylation, AlphaScreen, 2 h. Potency, µM (doses to about 102 µM), for the others: at the highest dose activity, negative = inhibition, hits mostly inhibitors. hit rate 8.8% among 350,000; note: % is set by controls: 0 for no effect and ±100 for the full control effect; nearly all actives have a fitted effect of over 75% in size
Target sequence (Q96KQ7 913-1193 limits assumed): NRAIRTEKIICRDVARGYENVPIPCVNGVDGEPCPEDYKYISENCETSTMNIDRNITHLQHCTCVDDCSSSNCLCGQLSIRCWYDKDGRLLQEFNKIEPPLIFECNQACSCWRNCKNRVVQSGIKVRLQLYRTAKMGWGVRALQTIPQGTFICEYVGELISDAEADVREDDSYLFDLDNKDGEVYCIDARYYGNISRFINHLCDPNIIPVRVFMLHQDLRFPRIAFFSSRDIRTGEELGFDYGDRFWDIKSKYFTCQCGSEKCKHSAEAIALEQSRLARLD
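Chemiluminescent proximity detection of H3K9 monomethylation, read after 10 min bead incubation in the dark. Reaction: 20 nM G9a, 500 nM biotin-H3K9 peptide, 20 uM SAM cofactor, 2 h, room temperature, following 15 min enzyme-compound preincubation.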
JMJD2A Tudor – blocks the human JMJD2A Tudor domain; O75164; AlphaScreen JMJD2A-Tudor / H3K4me3 peptide binding; Potency, µM (titrated, usually from 114 µM), inactives show top-dose activity change, negative = inhibition, most hits filed as inhibitors; hit rate 4.4% among 390,000; AID 504339; note: % is set by controls: 0 for no effect and ±100 for the full control effect; nearly all actives have a fitted effect of over 50% in size
BAZ2B inh – inhibitors of human BAZ2B bromodomain. Q9UIF8. AlphaScreen BAZ2B-H3K14Ac peptide displacement. Potency, µM (titrated, usually from 114 µM), for inactives: at the top dose activity change, negative = inhibition, usual class: inhibitors. hit rate 4.4% among 360,000. AID 504333; note: % is set by controls: 0 for no effect and ±100 for the full control effect; nearly all actives have a fitted effect of over 60% in size
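AlphaScreen displacement: compounds (up to 110uM) incubated 30 min at room temperature with a preformed 50 nM BAZ2B/50 nM biotinylated H3K14Ac peptide complex in PBS pH 7.4 with Tween-20. Donor and acceptor beads at 10 ug/mL final added, 20 min light-protected before reading.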
HP1b binding inh – blocks HP1-beta chromodomain binding to methylated histone tails; AID 540317; P83916; Potency, µM (doses to about 114 µM), inactives show top-dose activity change, negative = inhibition, hits mostly inhibitors; hit rate 0.56% among 390,000; AlphaScreen HP1-beta / biotin-H3K9me3 peptide binding; note: nearly all actives have a fitted effect of over 70% in size
Target sequence (P83916 whole entry, looked up): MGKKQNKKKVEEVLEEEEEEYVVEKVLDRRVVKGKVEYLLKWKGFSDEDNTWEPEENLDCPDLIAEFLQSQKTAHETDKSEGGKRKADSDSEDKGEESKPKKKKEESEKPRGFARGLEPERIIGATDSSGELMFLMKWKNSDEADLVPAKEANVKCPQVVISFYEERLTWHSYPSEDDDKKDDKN
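Compound inhibition of the preformed complex between 50 nM HP1-beta and 50 nM biotinylated H3K9me3 peptide was read by AlphaScreen. Buffer was PBS pH 7.4 with 0.01% Tween-20. Incubations ran 30 min at room temperature, with 10 ug/mL donor/acceptor beads.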
* = called active by the depositor; ? = inconclusive; . = no result shown; [ ] = dose if it differs, or a comment. Calls come from the whole dose curve; as a rule, active = well fitted curve in the direction sought with a large enough effect; inconclusive = small, poorly fitted or top-dose-only effect, or another doubt; inactive = no such curve, though single readings can be large; an effect the other way counts as inactive or inconclusive. Potency is the fitted concentration of half-maximal effect.

SMILES	GLS inhibitor	G9a inh	JMJD2A Tudor	BAZ2B inh	HP1b binding inh
NC(=S)N/N=C/c1ccc(-c2cc(Cl)cc(Cl)c2)o1	21%	13µM*	-35%	-33%	9%
COc1cccc(/C=N/NC(=O)C(C)n2nnc3ccccc32)c1 (centres undefined)	?	5%[59 µM]	45µM*	2%	8%
CC(=O)/C(C#N)=C1\NC(=O)C(Cc2ccccc2)S1 (centres undefined)	-19%	8%[0.0925 µM]	-8%	-3%	33%
COc1cccc(C(=O)NCC(c2ccc(N(C)C)cc2)N2CCc3ccccc32)c1 (centres undefined)	34%	10µM*	7.9µM*	7.9µM*	10µM*
N#CCSc1nnc(COc2ccc3ccccc3c2)o1	2%	?	12%[57.1 µM]	0%	21%
Cc1cccc(C)c1-n1c(C)cc(/C=N/NC(=O)c2ccncc2)c1C	10%	?	?	?	15%
S=c1[nH]nc(-c2cc(-c3ccccc3)n[nH]2)n1/N=C/C(Br)=C/c1ccccc1	9%	22µM*	56µM*	10µM*	18%
CCN1CCN(C(=O)c2ccc(CNS(=O)(=O)c3cccc(OC)c3)cc2)CC1	-1%	45µM*	-11%	?	19%
COc1cc(OC)c2c(c1C(CCN1CCCC(C)C1)c1ccc(N(C)C)cc1)OC(=O)CC2c1ccc(N(C)C)cc1 (centres undefined)	.	.	8.9µM*	.	?
O=c1[nH]c2ccc(NS(=O)(=O)c3ccc4ccccc4c3)cc2[nH]1	14%	50µM*	8%	-15%	35%
CCOc1ccc(-n2c(SCc3ccc([N+](=O)[O-])cc3)nnc2-c2ccc(OC)cc2)cc1	-13%	8.9µM*	?	?	?
Cc1cc(OCC(=O)Nc2ccc(S(=O)(=O)N3CCN(C)CC3)cc2)ccc1Cl	-4%	?	-3%	4%	51%
COc1ccc2c(c1)C(c1ccc(Cl)cc1)NC(=O)C2 (centres undefined)	7%	-34%[2.33 µM]	-16%	8%	46%
Cc1cc(NC(=O)CCC2CCCC2)no1	9%	10%[12.7 µM]	?	7%	-1%
CC1CCc2c(sc3nnn(Cc4cccc(C(=O)OC(C)C)c4)c(=O)c23)C1 (centres undefined)	7%	18µM*	6%	3%	35%
COc1ccccc1CN1CCN(S(=O)(=O)c2ccccc2)CC1	-1%	?	40µM*	32µM*	?
CCOc1ccc(CN2CCC(Cc3ccccc3)CC2)cc1	13%	45µM*	25µM*	?	?
CCN(CC(=O)NCc1cccs1)CC(=O)Nc1c(Cl)ccc(C)c1Cl	-9%	6%[0.501 µM]	-14%	7%	40%
Nc1ccc2oc(Cc3ccc(Cl)cc3)nc2c1	3%	13µM*	?	-37%	-19%
CCS(=O)(=O)NCCCc1ccccc1	3%	25%[59 µM]	-7%	22%	26%
O=C1Cc2cc(S(=O)(=O)N3CCN(c4ccc(F)cc4)CC3)ccc2N1	.	.	-26%[229 µM]	.	.
COc1ccc(NC(=O)CNC(c2ccccc2)c2ccccc2)cc1	2%	.	20µM*	79µM*	?
CCCn1nc([N+](=O)[O-])c(C(C#N)c2nc3ccccc3s2)c(Cl)c1=O (centres undefined)	29%	7.1µM*	16µM*	10µM*	11µM*
COc1ccc(CNC(=O)c2ccc(CS(=O)(=O)c3ccccc3C)o2)cc1	6%	26%	-12%	-5%	29%
COc1ccc(C2C(=O)N(C3CCCCC3)CC(=O)N2C2CCCCC2)cc1 (centres undefined)	2%	1%[59 µM]	-10%	2%	14%
CC(C)n1c(-c2ccccc2F)n[nH]c1=S	-1%	.	4µM*	-6%	16%
COc1cc(OC)cc(C(=O)NCC(=O)OC2CCCCC2=O)c1 (centres undefined)	-2%	20%[12.7 µM]	-16%	-6%	40%
Cc1ccc(C(=O)Nc2ccc(S(=O)(=O)NC3=NCCCCC3)cc2)c(C)c1	0%	-21%	-18%	13%	18%
COc1ccc2cc3cc(C(=O)NCc4ccc(C)cc4)oc3nc2c1	-15%	4%[59 µM]	-11%	.	42%
